40 sequences from the supplement of paper PMC10681739 can be followed below.
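Further: Full-length recombinant human RUNX1 bound to double-stranded 36-bp genomic probes on a high-density microarray, scored as Alexa488 fluorescence per spot via anti-RUNX1 antibody, median of four replicate spots.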

RUNX1, sequence (Q01196 whole entry): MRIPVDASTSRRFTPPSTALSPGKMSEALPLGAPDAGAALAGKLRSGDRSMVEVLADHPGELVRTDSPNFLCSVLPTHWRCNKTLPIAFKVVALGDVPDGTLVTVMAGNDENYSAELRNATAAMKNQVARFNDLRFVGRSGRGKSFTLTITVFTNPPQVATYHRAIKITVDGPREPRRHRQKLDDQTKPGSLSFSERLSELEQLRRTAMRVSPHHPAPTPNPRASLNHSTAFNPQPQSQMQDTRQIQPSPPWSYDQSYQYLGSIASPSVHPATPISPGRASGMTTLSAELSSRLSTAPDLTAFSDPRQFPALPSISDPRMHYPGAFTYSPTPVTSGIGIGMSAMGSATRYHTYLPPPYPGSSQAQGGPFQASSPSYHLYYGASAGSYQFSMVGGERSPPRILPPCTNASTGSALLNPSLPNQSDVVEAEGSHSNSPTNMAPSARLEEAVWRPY

The assay concerns the target RUNX1 (UniProt Q01196). Description: RUNX1 binding intensity (PBM fluorescence), RUNX1 alone (arbitrary fluorescence units); higher = stronger binding. The conditions noted are these: RUNX1 concentration 2 nM; ETS1 concentration 0 nM. On the procedure:
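Cooperative gcPBM on 36-bp genomic probes with neighbouring ETS1 and RUNX1 sites. Recombinant human RUNX1 (2 nM) was incubated alone or with ETS1 (25 nM) and detected with anti-RUNX1 antibody plus Alexa488 secondary. Values are medians over 4 replicate spots; the RUNX1+ETS1 data were normalised to the RUNX1-only data. The probes sit in constant array flanks that are not printed.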
GGCACCGGAAGTAGAGCTGCCCCTAGTTGCGGCAGT yielded an RUNX1 binding intensity of 767. To GCCATCCGCAGGACTCCGCGTTCTCGCGGTAAGTGG belongs 736; to GTAAGTAGGCCAGGAAGTGGTCACTGCAGCATGTGA, 722; to GGTCTCTGCTTCCGGTCCTTGTGGTAGCACCTCTGT, 936. CCCCGGGAAGGGAAGTTTGTGGCGGAGGAGGTTCGT: the RUNX1 binding intensity stood at 805. On to GGCCCGGCCGGAAGAAGCCACCTCCCCCGCACGCGT, for which the RUNX1 binding intensity is 849.

With GCGGAGCGAGCGGCCGGATGCGGTCACCATAGAGAC, the RUNX1 binding intensity was found to be 917. The figure for GGCTTCCGCCGCCACCACTGCCCCTCAACCGCCACG is 1110; for TCTAAATCACTTCCTGTTACAGAAACCACAGGCCTG it is 1220. The figure for GCATTTACGGGCAGGAAATGAAACCACAGAGTACAA is 1360.

In turn, CTCAGGGTACCAGGATGTGGTTTAGCTTAGGGGTGG returned an RUNX1 binding intensity of 980.

In the case of TTCTGTAGCTTAGGATGTGGGTTTCTTTGTTTCTGA, the RUNX1 binding intensity was determined as 926. Regarding AGGTCTCCGGAAGTGGGTCTGCGGCGCGCGGGATGC, the RUNX1 binding intensity worked out at 637. The figure for TGGCAGCCACATCCTGCCTGTGGCTAGGTCAACCCA is 794; for GCCTGCACCCTAGTTCCGGTGTGGGTGGAGGGGCCG it is 4050.

As to GAAGCTACTCTGGTTTCCTGTGGTTTTCTGAGCACT, the RUNX1 binding intensity came to 1260. CCCCACATCCGGGGGCCGGGGCCGGGCTGTGGGCTT came in with an RUNX1 binding intensity of 739. With ACCCTGAAATTACCCGGATGTGGTCCCCGCGCGCGC, the RUNX1 binding intensity was determined as 898. GTTCATCCAGGAAACCCCAACCCAGTGCCGCAGTAT showed an RUNX1 binding intensity of 895. In turn, CTTCAGCCGCCACTTCCCCGCCCCCGCAGCCCGACA had an RUNX1 binding intensity of 1290. For TGCATGCAACAGGAAGTGGGGTGTGGTTTGTTCTGG, the RUNX1 binding intensity was determined as 760. Turning to CTCTGCCCGCTTCCGCTGGCGGTACCTCAGAGCCGC, the RUNX1 binding intensity was found to be 904. Turning to GGAGGAAGTGACACCCACCCACTGCCCCCGCAAGGT, the RUNX1 binding intensity turned out to be 797.

CAGAGAAACAGGAAGAACAGTGGTTTCAACTGAAAT returned an RUNX1 binding intensity of 783. CTCTCTGGGCGGAAGGAACGCGGTCACCCTGAGAAA gave an RUNX1 binding intensity of 833. Consider CCCAGAGCTTCCGATTGGCTCTTCTGTGGTGGCGGG, for which the RUNX1 binding intensity is 1010. For the sequence CCTCACCCAGGAAGTGGCTGCGGCTGTCTCAGGGTT, the RUNX1 binding intensity was found to be 770. CGGGTGGTGGCAGGATGTGGGTAGGGGGCCAGGCGA had an RUNX1 binding intensity of 895.

In turn, GAGACACTCTGCTTCCTGCGGTGGAAGATTCAGTAT came in with an RUNX1 binding intensity of 873. Turning to TGCCGGGCCCCGGATGTCACCGCAGCCGCCATCTTA, the RUNX1 binding intensity is 968. The figure for CACTTCCTCCTCGGGGGCCTCAGAAAACCACAGGGC is 1110. In the case of GTTGCAGGAAACGATGGGTTTTGTGGTATGAACTGC, the RUNX1 binding intensity was determined as 829. To ACGGTGCGTTTCCCCAACTACACCGCACGTCACGGA belongs 988. The figure for CCCCTATATCACAGGATGCCGCAAACTAGTAACAGG is 827. For GTCTTAGGTCGGAAGTCTGTGGTCCCTGTTCACATG, the RUNX1 binding intensity stood at 835. On to GCGAGAGGGAGGAAGTGACTCACCAACCACAACAAA, for which the RUNX1 binding intensity was 970.

With ACCAGAACAGGAAATGTTAGTGGTTGAGTTAACGGT, the RUNX1 binding intensity stood at 700. To CTTCTACTTCCTGCCCCGCCCCCAGCTGTGGTCACA belongs 1490; to TCCCGAGAGCCGGAAGCAGCCGCAGGCCCCGCCACA, 778. As to TCATTCTCTGATAAAGGAAGTGGTTACAGCACAATT, the RUNX1 binding intensity is 822.
